Test results: PubChem BioAssay (NCI)
About 79,000 compounds went through this panel and 15% of them were active in at least one assay; those are over-represented in the sample as a whole. Unmarked numbers belong to inactive results. Active and inactive are the calls of the source. No stated cut-off is given here; in the data, active means growth inhibition above about 70%; inactive means the rest.

Key:
[1] = NCI Yeast Anticancer Drug Screen. Data for the rad50 strain (AID 155);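 further: 0% = growth of vehicle-only cultures of the same strain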; settings: S. cerevisiae rad50 strain growth inhibition, stronger effect = higher value
Method in brief: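 Growth of the mutant yeast was measured after compound exposure and referenced to vehicle-treated cultures.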

[2] = NCI Yeast Anticancer Drug Screen. Data for the mec2-1 strain (AID 157); settings: S. cerevisiae mec2-1 strain, stronger effect = higher value
Method in brief: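 Mutant yeast (mec2-1) grown with compound; growth inhibition relative to vehicle control reported.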

[3] = NCI Yeast Anticancer Drug Screen. Data for the sgs1 mgt1 strain (AID 161);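 further: 0% = growth of cultures given vehicle only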; settings: S. cerevisiae sgs1 mgt1 strain, stronger effect = higher value
Method in brief: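 This yeast growth screen uses a strain with defined DNA-repair lesions; compound-treated growth is compared with vehicle-treated growth.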

[4] = NCI Yeast Anticancer Drug Screen. Data for the cln2 rad14 strain (AID 165);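 further: 0% = growth equal to vehicle treated cultures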; settings: S. cerevisiae cln2 rad14 strain, stronger effect = higher value
Method in brief: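 Readout is yeast growth inhibition versus vehicle-treated controls, using a strain with cln2 and rad14 alterations exposed to compound.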

[5] = NCI Yeast Anticancer Drug Screen. Data for the bub3 strain (AID 167); settings: S. cerevisiae bub3 mutant strain, stronger effect = higher value
Method in brief: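 Whole-cell yeast assay. The mutant strain was incubated with compounds, and growth inhibition was determined by comparison with vehicle-treated cells.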

[6] = NCI Yeast Anticancer Drug Screen. Data for the mlh1 rad18 strain (AID 175); settings: S. cerevisiae mlh1 rad18 strain growth inhibition, stronger effect = higher value
Method in brief: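 Genetically defined yeast (DNA repair-deficient) exposed to compounds; growth inhibition determined relative to vehicle.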

[7] = at 5.0 µM (retest, dose inferred, filed as 0.5)
[8] = at 50.0 µM (retest, dose inferred, filed as 5.0)

SMILES | growth inhibition [1, 7] | growth inhibition [1, 8] | growth inhibition ([1]; at 50.0 µM) | growth inhibition [2, 7] | growth inhibition [2, 8] | growth inhibition ([2]; at 50.0 µM) | growth inhibition [3, 7] | growth inhibition [3, 8] | growth inhibition ([3]; at 50.0 µM) | growth inhibition [4, 7] | growth inhibition [4, 8] | growth inhibition ([4]; at 50.0 µM) | growth inhibition [5, 7] | growth inhibition [5, 8] | growth inhibition ([5]; at 50.0 µM) | growth inhibition [6, 7] | growth inhibition [6, 8] | growth inhibition ([6]; at 50.0 µM)
COc1ccc(NC(=O)OC(C)C)c(OC)c1 | 2% | 10% | -2.75% | -4% | 4% | 6.45% | -3% | 7% | -21.4% | 5% | 2% | 45.4% | 15% | 42% | 18.4% | 3% | 8% | -10.8%
CC(=O)C1C(S)CC2C3CC=C4CC(O)CCC4(C)C3CCC21C (configuration not stated) | 1% | 98% (active) | 98.8% (active) | 7% | 98% (active) | 98.5% (active) | -8% | 98% (active) | 98.7% (active) | -7% | 98% (active) | 98% (active) | 8% | 98% (active) | 50.9% | 0% | 98% (active) | 98.8% (active)
CNC(Cc1ccccc1)c1ccc(OC)c2ccccc12 (configuration not stated) | 3% | 9% | 18.2% | 6% | -16% | 10.2% | -3% | -10% | 14.8% | -1% | 11% | 7.7% | 27% | 25% | 51.7% | -2% | 40% | 21.6%
CC(C)=Cc1cc2c(cc1O)CCC1C2CC[C@@]2(C)C1CC[C@@H]2O (some centres not stated) | 14% | 16% | 41.2% | -5% | 24% | 60.1% | -14% | 8% | 71% (active) | 7% | 29% | 78.6% (active) | -29% | 22% | 45.8% | -1% | 23% | 54.2%
CCCCCC(=O)/C=C/c1ccc(C)cc1 | -155% | -162% | 82.6% (active) | -47% | -59% | 56.9% | -60% | -65% | 83% (active) | -59% | -80% | 75% (active) | -59% | -57% | 61.8% | -123% | -131% | 81.7% (active)
CNc1ccc(N)cc1 | 6% | -9% | -15.1% | -2% | -5% | 21.6% | -8% | -2% | -3.85% | 5% | 1% | 26.4% | 9% | 8% | 7.1% | 0% | -5% | -15.2%
O=C(c1ccccc1)C1OC1c1ccccc1Cl (configuration not stated) | 1% | 40% | -13.7% | -4% | 21% | -4.4% | 7% | 54% | -12.7% | 4% | 23% | -52.2% | 3% | 61% | -3.7% | 12% | 78% (active) | -9%
O=C(Nc1c(Cl)cccc1Cl)OCCOc1ccc(Cl)cc1Cl | 44% | 73% (active) | 88.5% (active) | 36% | 57% | 90.8% (active) | 47% | 58% | 91.2% (active) | 34% | 61% | 88.2% (active) | 38% | 71% (active) | 90.7% (active) | 55% | 80% (active) | 90% (active)
O=C(NNS(=O)(=O)c1ccccc1)Nc1ccccc1 | -21% | -15% | -13.4% | 17% | -11% | 5.85% | -3% | 6% | 7.45% | -1% | 4% | 3.8% | 2% | 1% | 7.2% | 4% | 15% | -5.3%
CN(C)c1nc(=NCc2ccccc2)ss1 | -7% | 46% | 66.9% | -5% | 38% | 54.7% | 19% | 77% (active) | 72.5% (active) | 8% | 48% | 36.6% | 0% | 76% (active) | 59% | 5% | 82% (active) | 50.1%
CCC1OC(OC)C=CC1=O (configuration not stated) | -1% | -8% | 90% (active) | -10% | -25% | 94% (active) | -14% | -19% | 90.2% (active) | 18% | 15% | 90.5% (active) | -6% | -15% | 90.3% (active) | -16% | -30% | 91.8% (active)
CCS(=O)(=O)/C=C/c1ccc2ccccc2n1 | -143% | 47% | 47.3% | -43% | 6% | 28.9% | -55% | 23% | 35.2% | -41% | -14% | 3.55% | -67% | 16% | 18.4% | -134% | 39% | 63.4%
CCC[CH2][Sn]([CH2]CCC)([O]C(=O)C(OC(C)=O)c1ccccc1)[O]C(=O)C(OC(C)=O)c1ccccc1 (configuration not stated) | 52% | 98% (active) | 98.5% (active) | 43% | 98% (active) | 97.8% (active) | 45% | 97% (active) | 98.5% (active) | 31% | 97% (active) | 96.4% (active) | 71% (active) | 97% (active) | 98% (active) | 60% | 98% (active) | 98.5% (active)
O=C1c2ccccc2C(=O)c2sc(Nc3cccc(Cl)c3)nc21 | 93% (active) | 98% (active) | 89.6% (active) | 93% (active) | 99% (active) | 92.2% (active) | 92% (active) | 99% (active) | 93% (active) | 54% | 98% (active) | 89.9% (active) | 98% (active) | 97% (active) | 90.6% (active) | 92% (active) | 98% (active) | 90.5% (active)
O=C(O)/C(=C/c1c(O)ccc2ccccc12)c1csc(-c2nc(/C(=C\c3c(O)ccc4ccccc34)C(=O)O)cs2)n1 | 74% (active) | 74% (active) | 89.6% (active) | 48% | 48% | 92% (active) | 74% (active) | 74% (active) | 92% (active) | 46% | 46% | 90% (active) | 49% | 49% | 90.2% (active) | 68% | 68% | 88% (active)
CN(C)c1nc(=Nc2ccc(N=c3nc(N(C)C)ss3)cc2)ss1 | 0% | 97% (active) | 91.8% (active) | 4% | 96% (active) | 92.8% (active) | 28% | 98% (active) | 88.2% (active) | -4% | 93% (active) | 69% | 4% | 98% (active) | 93.4% (active) | 11% | 98% (active) | 96.9% (active)
CCCCOP(=O)(OCCCC)C(NS(=O)(=O)c1ccccc1)(C(=O)OCC)C(F)(F)F (configuration not stated) | 11% | 42% | 99% (active) | 7% | 28% | 99.1% (active) | 3% | 48% | 99% (active) | 16% | 63% | 99.2% (active) | 9% | 47% | 99.2% (active) | 26% | 79% (active) | 99% (active)
CCCCCN(CCCCC)CC(O)c1cc2ccccc2c2ccccc12 (configuration not stated) | -1% | 98% (active) | 99.3% (active) | 11% | 99% (active) | 99.4% (active) | 18% | 100% (active) | 99.4% (active) | -12% | 98% (active) | 99.2% (active) | -1% | 99% (active) | 99.3% (active) | 27% | 99% (active) | 99.2% (active)
O=C1SCCN1/N=C/c1ccc([N+](=O)[O-])o1 | 30% | 85% (active) | 85.8% (active) | 13% | 82% (active) | 65.3% | 34% | 92% (active) | 93.3% (active) | 2% | 68% | 50.7% | 10% | 80% (active) | 64.6% | 51% | 94% (active) | 92% (active)
